# Experiments:
# Assay in all cases: DAPPL (digital affinity profiling via proximity ligation, sequencing); 10 mM Tris-HCl pH 7.5, 50 mM NaCl, 1 mM DTT, 4% glycerol, room temperature, 30 min; GST-TFs on glutathione beads, 16-mer random dsDNA library, 0.1% formaldehyde crosslink after washing; high values mean tight binding
# FEV = biological target: T1, FEV (Homo sapiens, UniProt Q99581 1-238); conditions: protein: recombinant; tags: N-terminal GST; dsDNA, one strand shown
# T1 sequence: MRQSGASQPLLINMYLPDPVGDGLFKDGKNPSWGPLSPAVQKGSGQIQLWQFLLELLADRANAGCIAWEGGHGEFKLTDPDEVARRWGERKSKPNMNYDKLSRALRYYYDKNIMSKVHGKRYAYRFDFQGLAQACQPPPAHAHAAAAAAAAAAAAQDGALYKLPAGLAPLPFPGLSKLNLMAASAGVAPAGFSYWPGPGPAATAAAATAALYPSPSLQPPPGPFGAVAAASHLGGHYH
# How it was run: (§1)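 Human transcription factors carrying a GST fusion were produced in yeast, bound to glutathione beads, tagged with DNA barcodes and pooled together with a tag-only sample. Each pool was held with 200 nmole of a random double-stranded 16-mer DNA library in Tris/NaCl/DTT/glycerol buffer for 30 min at room temperature, then washed, crosslinked in 0.1% formaldehyde, proximity-ligated with BsaI/T4 ligase (1 h, 37 °C), PCR-amplified and sequenced on an Illumina NextSeq500. Binding signal is the read frequency of each hexamer for a given factor divided by its frequency in the tag-only sample.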
# ETV5 = ETV5 (Homo sapiens, UniProt P41161 1-510); conditions: protein: recombinant; tags: N-terminal GST; dsDNA, one strand shown
# How it was run: as §1
# HSF1 = HSF1 (Homo sapiens, UniProt Q00613 1-529); conditions: protein: recombinant; tags: N-terminal GST; chain copies: 3; dsDNA, one strand shown
# How it was run: as §1
# SPIC = biological target: T2, SPIC (Homo sapiens, UniProt Q8N5J4 1-248); conditions: protein: recombinant; tags: N-terminal GST; dsDNA, one strand shown
# T2 sequence: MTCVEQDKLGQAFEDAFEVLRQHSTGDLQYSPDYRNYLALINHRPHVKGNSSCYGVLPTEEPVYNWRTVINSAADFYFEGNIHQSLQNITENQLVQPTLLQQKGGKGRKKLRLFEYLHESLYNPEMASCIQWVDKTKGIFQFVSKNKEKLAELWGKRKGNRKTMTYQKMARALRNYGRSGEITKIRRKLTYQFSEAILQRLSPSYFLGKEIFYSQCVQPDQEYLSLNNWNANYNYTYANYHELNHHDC
# How it was run: as §1
# ELF4 = ELF4 (Homo sapiens, UniProt Q99607 1-663); conditions: protein: recombinant; tags: N-terminal GST; dsDNA, one strand shown
# How it was run: as §1
# ELK4 = biological target: T3, ELK4 (Homo sapiens, UniProt P28324-2 1-405); conditions: protein: recombinant; tags: N-terminal GST; dsDNA, one strand shown
# T3 sequence: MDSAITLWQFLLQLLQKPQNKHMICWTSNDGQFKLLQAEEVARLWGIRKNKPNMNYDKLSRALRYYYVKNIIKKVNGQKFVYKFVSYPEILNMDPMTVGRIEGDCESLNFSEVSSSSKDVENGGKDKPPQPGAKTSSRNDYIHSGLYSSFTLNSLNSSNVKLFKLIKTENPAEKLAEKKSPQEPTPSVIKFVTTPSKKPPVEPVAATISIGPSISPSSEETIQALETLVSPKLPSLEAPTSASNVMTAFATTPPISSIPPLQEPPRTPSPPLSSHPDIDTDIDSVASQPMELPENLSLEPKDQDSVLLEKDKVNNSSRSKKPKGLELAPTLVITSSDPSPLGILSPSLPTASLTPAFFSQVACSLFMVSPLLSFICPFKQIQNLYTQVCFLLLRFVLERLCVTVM
# How it was run: as §1
# ETV2 = biological target: T4, ETV2 (Homo sapiens, UniProt O00321 1-342); conditions: protein: recombinant; tags: N-terminal GST; dsDNA, one strand shown
# T4 sequence: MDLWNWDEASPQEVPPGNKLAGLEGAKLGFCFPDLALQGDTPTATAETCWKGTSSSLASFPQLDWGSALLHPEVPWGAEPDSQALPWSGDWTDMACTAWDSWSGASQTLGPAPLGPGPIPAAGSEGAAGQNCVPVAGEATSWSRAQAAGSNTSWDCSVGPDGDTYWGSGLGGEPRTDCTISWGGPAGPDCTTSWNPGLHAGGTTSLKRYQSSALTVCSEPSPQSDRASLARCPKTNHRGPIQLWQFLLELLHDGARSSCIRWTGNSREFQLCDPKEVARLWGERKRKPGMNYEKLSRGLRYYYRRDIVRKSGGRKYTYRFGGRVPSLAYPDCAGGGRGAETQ
# How it was run: as §1
# ELF3 = biological target: T5, ELF3 (Homo sapiens, UniProt P78545 1-371); conditions: protein: recombinant; tags: N-terminal GST; dsDNA, one strand shown
# T5 sequence: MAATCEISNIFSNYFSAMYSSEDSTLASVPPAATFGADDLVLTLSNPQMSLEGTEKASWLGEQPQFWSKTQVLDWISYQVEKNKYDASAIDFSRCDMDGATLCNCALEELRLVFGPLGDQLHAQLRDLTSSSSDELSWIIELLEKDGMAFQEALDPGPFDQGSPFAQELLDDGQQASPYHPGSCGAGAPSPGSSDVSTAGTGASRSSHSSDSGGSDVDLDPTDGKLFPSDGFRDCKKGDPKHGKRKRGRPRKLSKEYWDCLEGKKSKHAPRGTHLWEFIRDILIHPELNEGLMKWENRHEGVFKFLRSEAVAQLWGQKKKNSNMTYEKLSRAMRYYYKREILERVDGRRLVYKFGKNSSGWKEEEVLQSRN
# How it was run: as §1
# CRX = CRX (Homo sapiens, UniProt O43186 1-299); conditions: protein: recombinant; tags: N-terminal GST; dsDNA, one strand shown
# How it was run: as §1
# ETV1 = ETV1 (Homo sapiens, UniProt P50549 1-477); conditions: protein: recombinant; tags: N-terminal GST; dsDNA, one strand shown
# How it was run: as §1
# ERF = biological target: T6, ERF (Homo sapiens, UniProt P50548 1-548); conditions: protein: recombinant; tags: N-terminal GST; dsDNA, one strand shown
# T6 sequence: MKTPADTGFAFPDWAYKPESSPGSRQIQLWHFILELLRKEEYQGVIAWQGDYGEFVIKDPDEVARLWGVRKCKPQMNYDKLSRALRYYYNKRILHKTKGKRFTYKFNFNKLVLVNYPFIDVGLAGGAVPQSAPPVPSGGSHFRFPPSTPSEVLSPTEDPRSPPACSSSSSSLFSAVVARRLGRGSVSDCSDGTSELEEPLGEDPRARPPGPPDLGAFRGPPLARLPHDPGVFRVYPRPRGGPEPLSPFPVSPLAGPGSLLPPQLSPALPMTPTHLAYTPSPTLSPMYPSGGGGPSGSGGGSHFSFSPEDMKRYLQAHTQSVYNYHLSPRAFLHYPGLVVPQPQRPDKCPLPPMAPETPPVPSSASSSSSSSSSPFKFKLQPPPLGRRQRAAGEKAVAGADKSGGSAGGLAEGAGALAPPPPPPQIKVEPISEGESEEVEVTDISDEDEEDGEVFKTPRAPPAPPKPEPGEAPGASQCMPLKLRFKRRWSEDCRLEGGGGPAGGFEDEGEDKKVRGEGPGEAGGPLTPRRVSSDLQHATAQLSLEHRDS
# How it was run: as §1
# ETV3L = biological target: T7, ETV3L (Homo sapiens, UniProt Q6ZN32 1-361); conditions: protein: recombinant; tags: N-terminal GST; dsDNA, one strand shown
# T7 sequence: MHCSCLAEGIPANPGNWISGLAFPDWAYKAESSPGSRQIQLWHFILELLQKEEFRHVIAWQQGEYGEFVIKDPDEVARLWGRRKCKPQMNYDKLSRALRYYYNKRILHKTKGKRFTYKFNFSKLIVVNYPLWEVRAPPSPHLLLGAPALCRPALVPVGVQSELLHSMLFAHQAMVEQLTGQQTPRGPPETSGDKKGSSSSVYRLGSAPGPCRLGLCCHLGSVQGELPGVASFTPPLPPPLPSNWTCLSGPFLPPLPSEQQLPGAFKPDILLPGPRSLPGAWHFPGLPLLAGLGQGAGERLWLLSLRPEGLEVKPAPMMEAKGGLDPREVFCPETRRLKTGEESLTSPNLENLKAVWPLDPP
# How it was run: as §1
# ETS2 = biological target: T8, ETS2 (Homo sapiens, UniProt P15036 1-469); conditions: protein: recombinant; tags: N-terminal GST; dsDNA, one strand shown
# T8 sequence: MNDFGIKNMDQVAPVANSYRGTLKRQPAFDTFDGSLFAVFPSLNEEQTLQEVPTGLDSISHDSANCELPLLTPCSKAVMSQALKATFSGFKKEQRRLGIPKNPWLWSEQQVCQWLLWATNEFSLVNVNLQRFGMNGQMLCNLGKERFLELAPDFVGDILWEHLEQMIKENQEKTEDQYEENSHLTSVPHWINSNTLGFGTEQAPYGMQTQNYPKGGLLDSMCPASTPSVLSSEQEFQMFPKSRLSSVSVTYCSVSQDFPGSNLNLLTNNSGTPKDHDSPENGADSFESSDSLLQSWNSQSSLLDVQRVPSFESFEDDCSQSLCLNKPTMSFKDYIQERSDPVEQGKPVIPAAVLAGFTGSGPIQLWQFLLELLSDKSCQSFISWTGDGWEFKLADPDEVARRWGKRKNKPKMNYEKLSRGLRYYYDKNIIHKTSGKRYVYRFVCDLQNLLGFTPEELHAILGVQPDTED
# How it was run: as §1
# SPDEF = biological target: T9, SPDEF (Homo sapiens, UniProt O95238 1-335); conditions: protein: recombinant; tags: N-terminal GST; dsDNA, one strand shown
# T9 sequence: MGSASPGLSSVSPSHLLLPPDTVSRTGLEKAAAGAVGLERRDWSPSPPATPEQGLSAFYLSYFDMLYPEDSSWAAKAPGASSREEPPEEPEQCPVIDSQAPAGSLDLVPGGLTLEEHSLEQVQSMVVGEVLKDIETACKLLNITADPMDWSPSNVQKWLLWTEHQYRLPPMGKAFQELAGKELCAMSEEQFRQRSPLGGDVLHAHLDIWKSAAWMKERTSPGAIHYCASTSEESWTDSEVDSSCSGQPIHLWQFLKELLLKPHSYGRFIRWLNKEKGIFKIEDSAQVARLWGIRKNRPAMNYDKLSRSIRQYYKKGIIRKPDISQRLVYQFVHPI
# How it was run: as §1
# ETV7 = biological target: T10, ETV7 (Homo sapiens, UniProt Q9Y603 1-341); conditions: protein: recombinant; tags: N-terminal GST; dsDNA, one strand shown
# T10 sequence: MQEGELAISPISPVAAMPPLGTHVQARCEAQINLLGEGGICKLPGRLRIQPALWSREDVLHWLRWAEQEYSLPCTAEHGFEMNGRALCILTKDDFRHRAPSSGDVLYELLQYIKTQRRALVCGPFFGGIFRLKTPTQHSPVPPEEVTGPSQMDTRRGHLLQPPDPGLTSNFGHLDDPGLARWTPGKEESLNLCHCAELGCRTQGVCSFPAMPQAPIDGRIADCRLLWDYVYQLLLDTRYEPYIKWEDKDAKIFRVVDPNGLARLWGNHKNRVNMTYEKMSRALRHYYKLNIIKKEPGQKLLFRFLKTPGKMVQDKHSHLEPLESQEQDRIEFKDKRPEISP
# How it was run: as §1
# ELF5 = biological target: T11, ELF5 (Homo sapiens, UniProt Q9UKW6-2 1-255); conditions: protein: recombinant; tags: N-terminal GST; dsDNA, one strand shown
# T11 sequence: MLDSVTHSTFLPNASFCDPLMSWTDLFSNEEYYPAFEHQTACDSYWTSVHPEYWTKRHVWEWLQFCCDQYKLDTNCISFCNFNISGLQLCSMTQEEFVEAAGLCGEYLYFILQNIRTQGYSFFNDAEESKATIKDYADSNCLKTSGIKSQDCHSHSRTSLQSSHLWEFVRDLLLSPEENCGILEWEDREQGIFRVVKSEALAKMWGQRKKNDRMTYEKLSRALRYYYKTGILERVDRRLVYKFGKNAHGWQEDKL
# How it was run: as §1
# ETV3 = biological target: T12, ETV3 (Homo sapiens, UniProt P41162-2 1-143); conditions: protein: recombinant; tags: N-terminal GST; dsDNA, one strand shown
# T12 sequence: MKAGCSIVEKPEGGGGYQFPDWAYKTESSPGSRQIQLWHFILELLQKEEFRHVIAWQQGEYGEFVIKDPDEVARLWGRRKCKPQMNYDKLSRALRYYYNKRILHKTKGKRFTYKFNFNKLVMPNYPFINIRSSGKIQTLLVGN
# How it was run: as §1
# ETV6 = ETV6 (Homo sapiens, UniProt P41212 1-452); conditions: protein: recombinant; tags: N-terminal GST; dsDNA, one strand shown
# How it was run: as §1
# Chain of ETV6 (P41212 whole entry): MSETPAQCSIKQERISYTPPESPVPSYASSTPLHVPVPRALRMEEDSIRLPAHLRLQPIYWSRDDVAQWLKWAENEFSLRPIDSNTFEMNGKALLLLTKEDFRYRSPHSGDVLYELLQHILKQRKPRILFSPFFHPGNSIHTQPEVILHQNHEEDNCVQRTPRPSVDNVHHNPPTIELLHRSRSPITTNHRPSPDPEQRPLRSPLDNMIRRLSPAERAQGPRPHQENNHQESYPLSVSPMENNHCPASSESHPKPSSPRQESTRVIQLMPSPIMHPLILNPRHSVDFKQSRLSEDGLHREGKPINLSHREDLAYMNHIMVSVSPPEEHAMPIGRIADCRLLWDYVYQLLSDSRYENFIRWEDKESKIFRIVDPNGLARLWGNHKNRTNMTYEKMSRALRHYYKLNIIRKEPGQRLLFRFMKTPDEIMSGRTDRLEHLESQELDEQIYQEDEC
# Chain of ETV1 (P50549 whole entry): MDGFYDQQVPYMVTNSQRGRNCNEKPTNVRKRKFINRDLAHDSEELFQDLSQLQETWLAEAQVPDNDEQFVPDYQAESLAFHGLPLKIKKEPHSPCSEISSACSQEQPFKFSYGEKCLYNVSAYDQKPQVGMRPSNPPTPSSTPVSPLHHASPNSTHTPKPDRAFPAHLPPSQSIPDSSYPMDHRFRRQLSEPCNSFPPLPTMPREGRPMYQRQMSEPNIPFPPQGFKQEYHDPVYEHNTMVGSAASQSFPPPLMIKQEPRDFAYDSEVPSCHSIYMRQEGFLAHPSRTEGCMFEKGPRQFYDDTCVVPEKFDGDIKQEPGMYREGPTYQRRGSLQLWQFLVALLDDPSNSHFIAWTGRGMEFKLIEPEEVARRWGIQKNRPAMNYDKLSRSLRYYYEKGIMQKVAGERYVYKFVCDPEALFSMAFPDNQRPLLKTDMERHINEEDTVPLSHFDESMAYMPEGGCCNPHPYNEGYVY
# Chain of ELF4 (Q99607 whole entry): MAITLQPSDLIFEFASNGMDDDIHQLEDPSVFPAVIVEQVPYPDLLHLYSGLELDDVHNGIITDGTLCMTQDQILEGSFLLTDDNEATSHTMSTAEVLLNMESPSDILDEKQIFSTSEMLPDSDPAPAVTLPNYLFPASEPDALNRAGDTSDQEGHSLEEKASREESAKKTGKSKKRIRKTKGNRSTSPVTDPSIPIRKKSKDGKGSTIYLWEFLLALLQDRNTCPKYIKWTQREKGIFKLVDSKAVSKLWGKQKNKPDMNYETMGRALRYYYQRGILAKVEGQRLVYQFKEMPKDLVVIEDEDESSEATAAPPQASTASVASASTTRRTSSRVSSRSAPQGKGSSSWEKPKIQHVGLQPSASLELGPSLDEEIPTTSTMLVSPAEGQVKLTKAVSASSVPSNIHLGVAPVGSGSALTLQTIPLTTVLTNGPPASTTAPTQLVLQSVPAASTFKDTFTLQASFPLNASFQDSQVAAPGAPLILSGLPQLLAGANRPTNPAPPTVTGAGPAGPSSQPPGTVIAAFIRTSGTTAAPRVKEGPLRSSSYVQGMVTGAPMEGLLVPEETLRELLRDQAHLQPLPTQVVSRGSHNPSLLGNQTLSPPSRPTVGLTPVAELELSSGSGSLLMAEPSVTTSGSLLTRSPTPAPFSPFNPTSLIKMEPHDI
# Chain of ETV5 (P41161 whole entry): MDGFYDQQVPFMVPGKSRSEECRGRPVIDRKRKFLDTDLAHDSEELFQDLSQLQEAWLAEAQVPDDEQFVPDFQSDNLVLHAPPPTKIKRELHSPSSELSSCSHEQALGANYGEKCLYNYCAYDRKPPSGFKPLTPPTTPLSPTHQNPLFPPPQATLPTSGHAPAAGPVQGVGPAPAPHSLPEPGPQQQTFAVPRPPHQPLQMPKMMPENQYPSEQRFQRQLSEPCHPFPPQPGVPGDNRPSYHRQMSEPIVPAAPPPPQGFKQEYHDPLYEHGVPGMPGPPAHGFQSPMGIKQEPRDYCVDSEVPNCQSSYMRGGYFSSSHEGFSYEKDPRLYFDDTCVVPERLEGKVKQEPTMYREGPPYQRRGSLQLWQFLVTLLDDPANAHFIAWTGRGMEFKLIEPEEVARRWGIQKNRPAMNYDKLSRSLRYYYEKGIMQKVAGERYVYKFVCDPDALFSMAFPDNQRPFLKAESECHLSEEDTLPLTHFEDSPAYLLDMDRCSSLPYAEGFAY
# Chain of CRX (O43186 whole entry): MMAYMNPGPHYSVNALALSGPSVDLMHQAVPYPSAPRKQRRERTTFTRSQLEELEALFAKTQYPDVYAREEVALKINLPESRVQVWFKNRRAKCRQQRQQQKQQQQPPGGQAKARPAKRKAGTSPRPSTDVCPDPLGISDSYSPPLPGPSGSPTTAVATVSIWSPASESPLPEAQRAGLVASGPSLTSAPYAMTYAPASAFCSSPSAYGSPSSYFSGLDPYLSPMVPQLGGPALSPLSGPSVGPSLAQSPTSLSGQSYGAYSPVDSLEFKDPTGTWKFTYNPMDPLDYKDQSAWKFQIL
# Chain of HSF1 (Q00613 whole entry): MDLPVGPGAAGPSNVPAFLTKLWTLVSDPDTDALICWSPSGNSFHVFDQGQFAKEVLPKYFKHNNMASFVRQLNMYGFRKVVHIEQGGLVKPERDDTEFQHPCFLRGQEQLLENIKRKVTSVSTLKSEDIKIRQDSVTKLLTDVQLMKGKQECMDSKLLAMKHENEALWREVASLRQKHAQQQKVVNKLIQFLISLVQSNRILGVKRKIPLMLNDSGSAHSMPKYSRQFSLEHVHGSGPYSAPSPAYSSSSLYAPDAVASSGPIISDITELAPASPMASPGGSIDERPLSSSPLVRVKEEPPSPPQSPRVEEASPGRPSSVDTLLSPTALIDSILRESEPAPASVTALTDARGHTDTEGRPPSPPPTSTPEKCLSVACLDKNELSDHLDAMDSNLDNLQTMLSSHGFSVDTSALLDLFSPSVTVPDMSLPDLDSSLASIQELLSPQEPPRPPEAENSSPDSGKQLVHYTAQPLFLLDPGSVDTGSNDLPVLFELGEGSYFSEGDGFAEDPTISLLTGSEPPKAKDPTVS
sequence,measurement,setting,value
CACGCT,binding signal,FEV,"1.32 fold enrichment (6-mer frequency, TF over GST control)"
same,binding signal,ETV5,"1.34 fold enrichment (6-mer frequency, TF over GST control)"
same,binding signal,HSF1,"1.19 fold enrichment (6-mer frequency, TF over GST control)"
same,binding signal,SPIC,"1.23 fold enrichment (6-mer frequency, TF over GST control)"
same,binding signal,ELF4,"1.43 fold enrichment (6-mer frequency, TF over GST control)"
same,binding signal,ELK4,"1.36 fold enrichment (6-mer frequency, TF over GST control)"
same,binding signal,ETV2,"1.27 fold enrichment (6-mer frequency, TF over GST control)"
same,binding signal,ELF3,"1.4 fold enrichment (6-mer frequency, TF over GST control)"
same,binding signal,CRX,"1.17 fold enrichment (6-mer frequency, TF over GST control)"
same,binding signal,ETV1,"1.34 fold enrichment (6-mer frequency, TF over GST control)"
same,binding signal,ERF,"1.35 fold enrichment (6-mer frequency, TF over GST control)"
same,binding signal,ETV3L,"1.37 fold enrichment (6-mer frequency, TF over GST control)"
same,binding signal,ETS2,"1.31 fold enrichment (6-mer frequency, TF over GST control)"
same,binding signal,SPDEF,"1.35 fold enrichment (6-mer frequency, TF over GST control)"
same,binding signal,ETV7,"1.36 fold enrichment (6-mer frequency, TF over GST control)"
same,binding signal,ELF5,"1.25 fold enrichment (6-mer frequency, TF over GST control)"
same,binding signal,ETV3,"1.37 fold enrichment (6-mer frequency, TF over GST control)"
same,binding signal,ETV6,"1.34 fold enrichment (6-mer frequency, TF over GST control)"

# Source: publication PMC7862700, “An all-to-all approach to the identification of sequence-specific readers for epigenetic DNA modifications on cytosine”
